The results in this text go back to PubChem BioAssay (NCI).

This is part of a sample that, as a whole, favours compounds with a hit. Of some 83,000 tested, about 20% had one in any assay.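 The test compound was applied at a single concentration to cells in 96-well plates for 48 hours, and percent growth was recorded.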 Active and inactive are the calls of the source. How the source made its calls: active means growth percent below 10; inactive means the rest.

The test system of the assay is COLO 205 colon. Put plainly: NCI-60 one-dose screen, 48 h (100 = growth as untreated, 0 = no growth, -100 = all killed). To be noted: 10 µM.
Regarding `O=C(c1ccccc1)n1ccc(-c2cc3cc(Br)ccc3oc2=O)n1`, the growth is 11% (inactive).

On to `Clc1ccc(/C=N/Nc2ncnc3sc4c(c23)CCN(Cc2ccccc2)C4)cc1`, for which the growth is -86.1% (active).

`Nc1cc(-c2cccc(C(=O)NCc3ccc4c(c3)OCO4)c2)ccn1`: the growth was 131% (inactive).
